# Measured values from PubChem BioAssay (NCATS).
# Results filed as inconclusive are left out. Calls of active or inactive are those of the source. The call rests on the fitted dose curve; in most records, active means well fitted inhibition curve with a large enough effect; inconclusive means small, poorly fitted or top-dose-only effect; inactive means no such curve, though single readings can be large or run the other way.
# Tested on: Zika virus NS2B-NS3 protease (unlinked complex)
# Assay: Primary screen GU Rhodamine qHTS for Zika virus inhibitors: Unlinked NS2B-NS3 protease assay (AID 1347159); further: nearly all actives have a fitted effect of over 60% in size
# Conditions: Recombinant ZIKV NS2B-NS3 protease, Rhodamine110 substrate fluorescence; series mostly up to 107 µM; activity change, negative = inhibition: at the top concentration
# From the text: Avindra Nath, Ph.D., National Institute of Neurological Disorders and Stroke (NINDS), Bethesda, MD
# Radhakrishnan Padmanabhan, Ph.D., Georgetown University (GU), Washington D.C.
# Zika Virus causes congenital defects, including microcephaly and is associated with Guillain-Barre syndrome, eningoencephalitis and myelitis in infected adult. […] Using a target-based approach, we hope to establish a screening paradigm to uncover novel, cell-active NS2B-NS3 protease (Zika Virus) specific inhibitors from NCATS' collection of small molecules using qHTS.
# Four assay panel was created to identify potential Zika Virus inhibitors. Namely, (1) GU unlinked NS2B-NS3 AMC tagged protease qHTS, (2) GU unlinked NS2B-NS3 Rhodamine tagged protease qHTS, (3) NINDS linked NS2B-NS3 AMC tagged protease qHTS, (4) NINDS linked NS2B-NS3 Rhodamine tagged protease qHTS. Active compounds were re-acquired and re-screened to confirm inhibition. Inhibitors were further screened against various confirmatory and counterscreens in dose response format.
# Early Translation Branch (ETB)
# National Center for Advancing Translational Sciences (NCATS), Rockville, MD
# National Institute of Health (NIH), Bethesda, Maryland
# Padmanabhan lab provided the NS2B hydrophilic domain and NS3 protease domain in a noncovalent complex used for the unlinked assay. Control compound aprotinin is obtained from Thermo Scientific (#78432; Waltham, Massachusetts). Rhodamine110 substrate ([N-Cbz]-Nle-Lys-Arg-Arg-Rhod110-Arg-Arg-Lys-Nle-[N-Cbz]) was purchased from either Genscript or Bachem.
# 1536-well Protease (Rhodamine110 Substrate) Assay:
# Briefly, 3 microL of enzyme (25 nM final concentration), in assay buffer (10 mM Tris-HCl pH 8.0 with 0.01% Tween 20) were dispensed into a 1,536-well solid-bottom black plate (Greiner Bio One, Monroe, NC). Twenty-three nL of compounds (final concentration range 7.28 nM to 114 microM) or control Aprotinin (final concentration range 3.47 nM to 114 microM) were transferred via Wako Pin-tool (Wako Automation, Richmond, VA). Samples were incubated (room temperature, protected from light) for 15 minutes followed by a 1 microL Rhodamine110 substrate addition (1.5 microM final concentration). Plates were then immediately read on a ViewLux High-throughput CCD imager (PerkinElmer, Waltham, MA) equipped with FITC fluorescence optics (480(20) nm excitation, 540(25) nm emission), then incubated (room temperature, protected from light) for 15 minutes (~15% conversion). The change in fluorescence intensity over the 15-minute reaction period was normalized against no-inhibitor and no-enzyme controls and the resulting percent inhibition data were fitted to a 4-parameter Hill equation. Aprotinin was used as intraplate control.
# On the % scale 0 is the no-effect control and ±100 the full control effect.
row,Compound,"activity change, negative = inhibition"
1,Cc1nc2n(c(=O)c1CCN1CCC(c3noc4cc(F)ccc34)CC1)CCC[C@H]2O,9.67% (inactive)
2,CC(=O)OCC(=O)[C@@]1(O)[C@H](C)C[C@H]2[C@@H]3CCC4=CC(=O)C=C[C@]4(C)[C@@]3(F)[C@@H](O)C[C@@]21C,-2.51% (inactive)
3,CC(CCc1ccccc1)NCC(O)c1ccc(O)c(C(N)=O)c1 (stereo not given),24.1% (inactive)
4,CC(C)n1nc(-c2cc3cc(O)ccc3[nH]2)c2c(N)ncnc21,-0.422% (inactive)
5,CCCCS(=O)(=O)N[C@@H](Cc1ccc(OCCCCC2CCNCC2)cc1)C(=O)O,-5.86% (inactive)
6,NC(=NCCCCCCN=C(N)/N=C(\N)Nc1ccc(Cl)cc1)/N=C(\N)Nc1ccc(Cl)cc1,26.5% (inactive)
7,O=C(OCCOCCO)c1ccccc1Nc1cccc(C(F)(F)F)c1,0% (inactive)
8,CN1C(CCl)Nc2cc(Cl)c(S(N)(=O)=O)cc2S1(=O)=O (stereo not given),-19% (inactive)
9,Cc1ccccc1C(=O)Nc1ccc(C(=O)N2CCCC(N(C)C)c3ccccc32)cc1 (stereo not given),5% (inactive)
10,Cc1ccc(C(=O)C(C)CN2CCCCC2)cc1 (stereo not given),3.5% (inactive)
11,O=c1[nH]c(=O)n([C@H]2CCCO2)cc1F,10.2% (inactive)
12,CN1CCN(C(c2ccccc2)c2ccccc2)CC1,70.8% (inactive)
13,OC[C@H]1O[C@H](O[C@]2(CCl)O[C@H](CCl)[C@@H](O)[C@@H]2O)[C@H](O)[C@@H](O)[C@H]1Cl,7.78% (inactive)
14,CC(C)(C)NC(=O)[C@@H]1CN(Cc2cccnc2)CCN1C[C@@H](O)C[C@@H](Cc1ccccc1)C(=O)N[C@H]1c2ccccc2C[C@H]1O,22.3% (inactive)
15,CC(=O)OCC(=O)[C@@]1(O)CC[C@H]2[C@@H]3CCC4=CC(=O)C=C[C@]4(C)[C@H]3[C@@H](O)C[C@@]21C,-3.3% (inactive)
16,CN(C)CCCOc1nn(Cc2ccccc2)c2ccccc12,89.3% (inactive)
17,Nc1ccn([C@@H]2O[C@H](CO)[C@@H](O)C2(F)F)c(=O)n1,40.5% (inactive)
18,C#C[C@]1(OC(C)=O)CC[C@H]2[C@@H]3CCC4=C[C@@H](OC(C)=O)CC[C@@H]4[C@H]3CC[C@@]21C,-19% (inactive)
19,CN1[C@@H]2CC[C@H]1CC(OC(=O)c1c[nH]c3ccccc13)C2 (stereo not given in full),15% (inactive)
20,CC(=O)O[C@]1(C(C)=O)CC[C@H]2[C@@H]3C[C@H](C)C4=CC(=O)CC[C@]4(C)[C@H]3CC[C@@]21C,-10.9% (inactive)
21,COC(=O)CCc1ccc(OCC(O)CNC(C)C)cc1 (stereo not given),25% (inactive)
22,Cc1ccc(Nc2c(F)cccc2Cl)c(CC(=O)O)c1,-15.5% (inactive)
23,CC(C)(C)CC(C)(C)c1ccc(OCCOCC[N+](C)(C)Cc2ccccc2)cc1,217% (inactive)
24,COC(=O)C1=C(C)NC(C)=C(C(=O)O[C@@H]2CCCN(Cc3ccccc3)C2)[C@@H]1c1cccc([N+](=O)[O-])c1,40.3% (inactive)
25,COc1ccc(CN2CCN(C(c3ccc(F)cc3)c3ccc(F)cc3)CC2)c(OC)c1OC,75.9% (inactive)
